# Results: PubChem BioAssay (EPA / NIEHS)
# Calls of active or inactive are those of the source. The calls were made as follows: active = hit-call score of the fitted dose curve at least 0.9, where 1 is the maximum; inactive = score below 0.9.
# Molecular target: Hepatocyte nuclear factor 3-beta (Homo sapiens) (UniProt Q9Y261)
# Test: ATG_FoxA2_CIS: Attagene CIS-FACTORIAL HepG2 Assay for human Forkhead box A2 (FOXA2) (AID 2282942)
# Conditions: HepG2 cis-reporter transcription factor activity, 24 h; actives raise or lower the signal
# Procedure, shortened: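 Readout: fluorescent reporter transcripts resolved by capillary electrophoresis after RT-PCR. Transiently transfected HepG2, 24 h compound exposure, endogenous TF activity at cis promoter elements. Gain or loss of signal fitted relative to DMSO.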
# Hepatocyte nuclear factor 3-beta (Homo sapiens), sequence (Q9Y261 whole entry, looked up): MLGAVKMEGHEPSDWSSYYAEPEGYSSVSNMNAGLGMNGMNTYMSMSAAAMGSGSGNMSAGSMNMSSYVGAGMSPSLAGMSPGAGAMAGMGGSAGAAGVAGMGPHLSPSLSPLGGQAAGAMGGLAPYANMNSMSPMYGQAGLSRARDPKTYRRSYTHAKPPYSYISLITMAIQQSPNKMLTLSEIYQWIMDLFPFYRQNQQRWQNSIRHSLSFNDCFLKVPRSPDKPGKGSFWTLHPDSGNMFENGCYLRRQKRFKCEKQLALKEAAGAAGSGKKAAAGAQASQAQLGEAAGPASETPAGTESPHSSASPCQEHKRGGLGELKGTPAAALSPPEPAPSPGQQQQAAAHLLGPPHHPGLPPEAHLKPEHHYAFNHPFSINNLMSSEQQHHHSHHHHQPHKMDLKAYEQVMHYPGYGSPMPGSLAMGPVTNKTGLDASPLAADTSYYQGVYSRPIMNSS
Structure (SMILES),outcome,AC50
Nc1ccc(-c2ccc(N)c(N)c2)cc1N,inactive,–
CCOP(O)OCC,inactive,–
C#CC1(O)CCCCC1,inactive,–
O=c1[nH]c(Cl)c(Cl)cc1Cl,inactive,–
CCC(C)c1cc(C(C)(C)C)cc(-n2nc3ccccc3n2)c1O (stereo not drawn),inactive,–
[CH3][Sn]([Cl])([Cl])[Cl],inactive,–
Nc1c(Cl)c(Cl)c(Cl)c(Cl)c1Cl,inactive,–
Nc1ccccc1C(=O)OCCc1ccccc1,–,14.6 µM (active)
O=C(O)CCCc1ccc(N(CCCl)CCCl)cc1,inactive,–
Nc1cc(Cl)cc(Cl)c1,inactive,–
COc1ncc(F)c2nc(S(=O)(=O)Nc3c(F)cccc3F)nn12,inactive,–
COC(C)(C)CCC[C@H](C)C/C=C/C(C)=C/C(=O)OC(C)C,inactive,–
CCc1cccc(C)c1N(C(=O)CCl)[C@@H](C)COC,inactive,–
CC(Cc1ccc(C(C)(C)C)cc1)CN1C[C@@H](C)O[C@@H](C)C1 (stereo partly drawn),inactive,–
O=C(O)c1cc[c]([Hg][Cl])cc1,inactive,–
C[N+](C)(C)CC(=O)O,inactive,–
O=S(=O)(c1ccccc1)c1ccccc1,inactive,–
Clc1ccc(-c2ccccc2)cc1,inactive,–
CN(C)C(=O)C(c1ccccc1)c1ccccc1,inactive,–
C=CCc1ccc(OC(=O)Cc2ccccc2)c(OC)c1,inactive,–
CC1CCCC1.[C-]#[O+].[C-]#[O+].[C-]#[O+].[Mn],inactive,–
O=C(O)COc1ccccc1,inactive,–
[Cl][Sb]([Cl])[Cl],inactive,–
CCC(=O)c1ccc(Cl)cc1,inactive,–
Cc1ccc(N(SC(F)(Cl)Cl)S(=O)(=O)N(C)C)cc1,inactive,–
CC1(C)CC(=O)CC(C)(C)N1[O],inactive,–
SCc1ccco1,inactive,–
C[C@]12CCC(=O)C(O)=C1CC[C@@H]1[C@@H]2CC[C@]2(C)C(=O)CC[C@@H]12,inactive,–
CSc1nc(N=[N+]=[N-])nc(NC(C)C)n1,inactive,–
O=[N+]([O-])O.O=[N+]([O-])O.[Cd],inactive,–

# System: not listed separately
# Test: ATG_FoxO_CIS: Attagene CIS-FACTORIAL HepG2 Assay for human Forkhead box O (FoxO) (AID 2282943)
# Conditions: HepG2 Attagene cis-reporter, FoxO element, mRNA; actives raise or lower the signal
# Procedure, shortened: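 HepG2 cells transiently transfected with cis-promoter-driven multiple reporter transcription units; 24 h after chemical dosing, reporter mRNA quantified by RT-PCR, fluorescent primer extension, HpaI digestion and capillary electrophoresis. Bidirectional fitting versus DMSO baseline.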
row,Structure (SMILES),outcome
1,Nc1ccc(-c2ccc(N)c(N)c2)cc1N,inactive
2,CCOP(O)OCC,inactive
3,C#CC1(O)CCCCC1,inactive
4,O=c1[nH]c(Cl)c(Cl)cc1Cl,inactive
5,CCC(C)c1cc(C(C)(C)C)cc(-n2nc3ccccc3n2)c1O (stereo not drawn),inactive
6,[CH3][Sn]([Cl])([Cl])[Cl],inactive
7,Nc1c(Cl)c(Cl)c(Cl)c(Cl)c1Cl,inactive
8,COC(=O)c1ccccc1S(=O)(=O)NC(=O)Nc1nc(C)cc(C)n1,inactive
9,Nc1ccccc1C(=O)OCCc1ccccc1,inactive
10,N#Cc1cccc(C#N)c1,inactive
11,O=C(O)CCCc1ccc(N(CCCl)CCCl)cc1,inactive
12,Nc1cc(Cl)cc(Cl)c1,inactive
13,COc1ncc(F)c2nc(S(=O)(=O)Nc3c(F)cccc3F)nn12,inactive
14,COC(C)(C)CCC[C@H](C)C/C=C/C(C)=C/C(=O)OC(C)C,inactive
15,[CH3][Sn]([CH3])([Cl])[Cl],inactive
16,BrCBr,inactive
17,CCc1cccc(C)c1N(C(=O)CCl)[C@@H](C)COC,inactive
18,O=P1(NCCCl)OCCCN1CCCl (stereo not drawn),inactive
19,CC(Cc1ccc(C(C)(C)C)cc1)CN1C[C@@H](C)O[C@@H](C)C1 (stereo partly drawn),inactive
20,O=C(O)c1cc[c]([Hg][Cl])cc1,inactive

row,Structure (SMILES),outcome
1,C[N+](C)(C)CC(=O)O,inactive
2,O=S(=O)(c1ccccc1)c1ccccc1,inactive
3,Clc1ccc(-c2ccccc2)cc1,inactive
4,CN(C)C(=O)C(c1ccccc1)c1ccccc1,inactive
5,C=CCc1ccc(OC(=O)Cc2ccccc2)c(OC)c1,inactive
6,O=P(O)(Oc1ccccc1)Oc1ccccc1,inactive
7,CC1CCCC1.[C-]#[O+].[C-]#[O+].[C-]#[O+].[Mn],inactive
8,O=C(O)COc1ccccc1,inactive
9,[Cl][Sb]([Cl])[Cl],inactive
10,CCC(=O)c1ccc(Cl)cc1,inactive
11,Cc1ccc(N(SC(F)(Cl)Cl)S(=O)(=O)N(C)C)cc1,inactive
12,CC1(C)CC(=O)CC(C)(C)N1[O],inactive
13,SCc1ccco1,inactive
14,O=CNC(N1CCN(C(NC=O)C(Cl)(Cl)Cl)CC1)C(Cl)(Cl)Cl (stereo not drawn),inactive
15,Oc1cc(Cl)ccc1Cl,inactive
16,O=[N+]([O-])c1cc(C(F)(F)F)c(Cl)c([N+](=O)[O-])c1Cl,inactive
17,C[C@]12CCC(=O)C(O)=C1CC[C@@H]1[C@@H]2CC[C@]2(C)C(=O)CC[C@@H]12,inactive
18,CSc1nc(N=[N+]=[N-])nc(NC(C)C)n1,inactive
19,O=[N+]([O-])O.O=[N+]([O-])O.[Cd],inactive

# System: not listed separately
# Test: ATG_GATA_CIS: Attagene CIS-FACTORIAL HepG2 Assay for human GATA Binding Protein (AID 2282944)
# Conditions: HepG2 GATA cis-element reporter, Attagene multiplex mRNA; actives raise or lower the signal
# Procedure, shortened: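 Read-out: fluorescent reporter mRNA fragments resolved by capillary electrophoresis after RT-PCR. Human liver HepG2 cells carried transiently transfected cis-regulated reporter constructs; chemicals incubated 24 h; gain or loss of signal fitted relative to DMSO.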
Structure (SMILES),outcome,AC50
Nc1ccc(-c2ccc(N)c(N)c2)cc1N,inactive,–
CCOP(O)OCC,inactive,–
C#CC1(O)CCCCC1,inactive,–
O=c1[nH]c(Cl)c(Cl)cc1Cl,inactive,–
CCC(C)c1cc(C(C)(C)C)cc(-n2nc3ccccc3n2)c1O (stereo not drawn),inactive,–
[CH3][Sn]([Cl])([Cl])[Cl],inactive,–
Nc1c(Cl)c(Cl)c(Cl)c(Cl)c1Cl,inactive,–
COC(=O)c1ccccc1S(=O)(=O)NC(=O)Nc1nc(C)cc(C)n1,inactive,–
Nc1ccccc1C(=O)OCCc1ccccc1,inactive,–
N#Cc1cccc(C#N)c1,inactive,–
O=C(O)CCCc1ccc(N(CCCl)CCCl)cc1,inactive,–
Nc1cc(Cl)cc(Cl)c1,inactive,–
COc1ncc(F)c2nc(S(=O)(=O)Nc3c(F)cccc3F)nn12,inactive,–
COC(C)(C)CCC[C@H](C)C/C=C/C(C)=C/C(=O)OC(C)C,inactive,–
[CH3][Sn]([CH3])([Cl])[Cl],inactive,–
BrCBr,inactive,–
CCc1cccc(C)c1N(C(=O)CCl)[C@@H](C)COC,inactive,–
O=P1(NCCCl)OCCCN1CCCl (stereo not drawn),inactive,–
CC(Cc1ccc(C(C)(C)C)cc1)CN1C[C@@H](C)O[C@@H](C)C1 (stereo partly drawn),inactive,–
O=C(O)c1cc[c]([Hg][Cl])cc1,inactive,–

Structure (SMILES),outcome,AC50
C[N+](C)(C)CC(=O)O,inactive,–
O=S(=O)(c1ccccc1)c1ccccc1,inactive,–
Clc1ccc(-c2ccccc2)cc1,inactive,–
CN(C)C(=O)C(c1ccccc1)c1ccccc1,inactive,–
C=CCc1ccc(OC(=O)Cc2ccccc2)c(OC)c1,inactive,–
O=P(O)(Oc1ccccc1)Oc1ccccc1,inactive,–
CC1CCCC1.[C-]#[O+].[C-]#[O+].[C-]#[O+].[Mn],inactive,–
O=C(O)COc1ccccc1,inactive,–
[Cl][Sb]([Cl])[Cl],inactive,–
CCC(=O)c1ccc(Cl)cc1,inactive,–
Cc1ccc(N(SC(F)(Cl)Cl)S(=O)(=O)N(C)C)cc1,inactive,–
CC1(C)CC(=O)CC(C)(C)N1[O],inactive,–
SCc1ccco1,inactive,–
O=CNC(N1CCN(C(NC=O)C(Cl)(Cl)Cl)CC1)C(Cl)(Cl)Cl (stereo not drawn),inactive,–
Oc1cc(Cl)ccc1Cl,inactive,–
O=[N+]([O-])c1cc(C(F)(F)F)c(Cl)c([N+](=O)[O-])c1Cl,inactive,–
C[C@]12CCC(=O)C(O)=C1CC[C@@H]1[C@@H]2CC[C@]2(C)C(=O)CC[C@@H]12,inactive,–
CSc1nc(N=[N+]=[N-])nc(NC(C)C)n1,inactive,–
O=[N+]([O-])O.O=[N+]([O-])O.[Cd],–,11.1 µM (active)
